KCNH2 3.1 inh: blocks the human KCNH2 3.1 channel isoform; U2OS KCNH2 3.1, thallium flux FluxOr; active compounds read low; activity change, % (tested at about 1.8 µM); 0.95% of 340,000 active;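 active = maximum activity change below -70%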;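 note: thallium influx rate constant from kinetic fluorescence after stimulation buffer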
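Measured as rate of thallium-driven FluxOr signal in transduced U2OS cells carrying the 3.1 channel, read kinetically for 2 min upon stimulation; values are rate constants scaled to DMSO control wells.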
Luc counter: counter-screen: inhibitors of Kinase-Glo firefly luciferase; Q27757; Kinase-Glo luciferase, ATP luminescence, 8 min; Potency, µM (titrated, usually from 38.3 µM), hits mostly inhibitors; 0.28% of 200,000 active; AID 1379; active = well fitted inhibition curve with a large enough effect; note: nearly all actives have a fitted effect of over 60% in size
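Compound is pinned into ATP-containing buffer (10 uM ATP, imidazole pH 7.2, 7 mM MgCl2). Kinase-Glo luciferase reagent is then added. Light output is recorded following an 8-min room-temperature incubation.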
hERG WT inh: inhibitors of human wildtype KCNH2 potassium channel. U2OS, BacMam KCNH2, thallium flux FluxOr; active compounds read low. activity change, % at 1.84 µM. 0.37% of 340,000 active;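 active = maximum activity change below -70%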
Target sequence (Q12809 whole entry, looked up): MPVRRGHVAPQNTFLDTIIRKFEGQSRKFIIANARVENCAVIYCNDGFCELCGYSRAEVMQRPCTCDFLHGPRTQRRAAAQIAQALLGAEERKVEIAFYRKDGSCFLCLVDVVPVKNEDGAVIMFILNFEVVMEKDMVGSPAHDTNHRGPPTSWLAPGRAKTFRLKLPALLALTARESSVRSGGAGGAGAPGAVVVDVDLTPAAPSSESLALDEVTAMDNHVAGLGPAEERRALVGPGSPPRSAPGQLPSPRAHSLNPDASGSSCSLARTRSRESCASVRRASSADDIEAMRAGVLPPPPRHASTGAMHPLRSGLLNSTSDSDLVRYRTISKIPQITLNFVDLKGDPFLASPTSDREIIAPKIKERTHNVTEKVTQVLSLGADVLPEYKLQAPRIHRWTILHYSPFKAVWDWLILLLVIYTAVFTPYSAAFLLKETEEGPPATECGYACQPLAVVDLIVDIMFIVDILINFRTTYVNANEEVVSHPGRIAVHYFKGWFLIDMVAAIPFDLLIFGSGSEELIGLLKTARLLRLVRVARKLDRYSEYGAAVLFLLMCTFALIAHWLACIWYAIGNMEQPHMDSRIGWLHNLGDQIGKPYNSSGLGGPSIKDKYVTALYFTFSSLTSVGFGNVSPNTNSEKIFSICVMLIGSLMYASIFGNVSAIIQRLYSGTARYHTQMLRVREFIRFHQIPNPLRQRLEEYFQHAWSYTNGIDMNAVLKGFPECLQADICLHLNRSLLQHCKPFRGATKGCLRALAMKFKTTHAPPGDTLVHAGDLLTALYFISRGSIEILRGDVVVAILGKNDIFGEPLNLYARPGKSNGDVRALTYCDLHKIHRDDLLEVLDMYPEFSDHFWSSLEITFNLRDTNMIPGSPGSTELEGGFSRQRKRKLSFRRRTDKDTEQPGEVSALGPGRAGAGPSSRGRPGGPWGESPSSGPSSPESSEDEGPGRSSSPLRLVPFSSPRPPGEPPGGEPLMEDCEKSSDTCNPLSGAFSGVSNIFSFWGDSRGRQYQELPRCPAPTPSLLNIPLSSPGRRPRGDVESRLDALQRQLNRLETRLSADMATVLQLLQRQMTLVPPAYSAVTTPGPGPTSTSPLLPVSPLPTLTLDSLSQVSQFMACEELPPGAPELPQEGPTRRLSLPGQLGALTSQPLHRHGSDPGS
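U2OS cells transduced with wild-type KCNH2 virus are loaded with FluxOr dye for 45 min, and thallium flux is measured in kinetic reads before and after stimulation buffer. Rate constants are normalized to DMSO controls.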
Of the large screens only hits and unclear results are named; the others gave an inactive call. Sampled rows, rich in hits. Any-hit rate of the full collection: about 1.2%.

O=C(CN1C(=O)C2CCCCC2C1=O)Nc1cc([N+](=O)[O-])ccc1F (configuration not stated)	none (no result: Luc counter)
Cc1cc(N2CCN(c3ccc(F)cc3)CC2)nc2cc(O)ccc12	KCNH2 3.1 inh -79, hERG WT inh inconclusive
O=C(O)c1ccc(N2C(=O)c3cccc4c(C(=O)O)ccc(c34)C2=O)cc1	none
Cc1cccc(NC(=O)c2cc(-c3cc(C)cc(C)c3O)n[nH]2)c1	none (no result: Luc counter)
COc1ccccc1N1CCN(S(=O)(=O)CCNC(=O)COc2ccccc2)CC1	none (no result: Luc counter)
CC(=O)C1=C(O)C(=O)N(c2ccccn2)C1c1ccccc1[N+](=O)[O-] (configuration not stated)	none (no result: Luc counter)
Nc1cccc(-c2nc3ccc(N)cc3s2)c1	Luc counter 13µM
Cc1ccc2c(c1)/C(=N/N1C(=O)c3ccccc3C1=O)C(=O)N2	KCNH2 3.1 inh -155
C[C@@](N)(Cc1c[nH]c2ccccc12)C(=O)O	none (no result: KCNH2 3.1 inh, hERG WT inh)
Cc1ccc(C(=O)OCC(=O)N2CCC(C)CC2)cc1S(=O)(=O)N1CCOCC1	KCNH2 3.1 inh inconclusive (no result: Luc counter)
COc1ccc2c(c1)sc1nc(-c3ccccc3)cn12	Luc counter 10µM
COc1cc(NC(=O)CN(C)Cc2ccc(OC(F)F)cc2)c(C)cc1[N+](=O)[O-]	none (no result: Luc counter)
O=C(c1cccn2c(=O)c3ccccc3nc12)N1CCN(Cc2ccc3c(c2)OCO3)CC1	none
Nc1nc(Cl)cc(N2CCC(c3cc(-c4ccc(Cl)cc4)n[nH]3)CC2)n1	KCNH2 3.1 inh -74.4
Cc1cn(C2CC(N=[N+]=[N-])C(CO)O2)c(=O)[nH]c1=O (configuration not stated)	none (no result: KCNH2 3.1 inh, hERG WT inh)
CCc1nnc(NC(=O)Cc2ccc(S(=O)(=O)N3CCCCC3)cc2)s1	none (no result: Luc counter)
Cc1ccc(NCCC(=O)c2cccc([N+](=O)[O-])c2)c(C)c1	KCNH2 3.1 inh inconclusive
CSc1ccc(S(=O)(=O)NCc2ccc(C)cc2)cc1	KCNH2 3.1 inh -78.2
Cc1ccc(-n2c(Cc3cccs3)nnc2SCC(=O)Nc2ccc(F)c(F)c2)cc1	hERG WT inh -77
Cc1ccc(CN2CCN(Cc3cccc(-n4cccn4)c3)CC2CCO)cc1 (configuration not stated)	KCNH2 3.1 inh -87
Cc1ccc(CN2CCC(c3nc4ccc(Cl)cc4[nH]3)CC2)cc1	KCNH2 3.1 inh -92.9, hERG WT inh -132.4
COc1ccc(CC2(CO)CCN(Cc3ccc(NC(C)=O)cc3)CC2)cc1	none
Cc1c(C(=O)N2CCN(c3ccc([N+](=O)[O-])cc3)CC2)oc2ccccc12	KCNH2 3.1 inh -73 (no result: Luc counter)
COc1ccc(OCCCC(=O)NNC(=O)c2ccncc2)cc1	none (no result: Luc counter)
COc1cc(C(=S)N2CCN(c3ccccc3Cl)CC2)cc(O)c1O	KCNH2 3.1 inh -75, hERG WT inh -174
O=C(c1ccc2nccnc2c1)N1CCN(Cc2ccc3c(c2)OCO3)CC1	KCNH2 3.1 inh -87.3
N#CC(=C(O)COC(=O)CCCNC(=O)c1ccc(Cl)cc1)c1nc2ccccc2[nH]1	none (no result: Luc counter)
COc1cccc(-c2nc(-c3ccccc3)no2)c1	none
Cc1cnn(C(=O)Cn2nc(C(F)F)c(Br)c2C)c1	none (no result: Luc counter)
Cc1cccc(C(=O)NCCN2CCCC2)c1	none
CCN(CC)C(=O)CSc1nc2c(sc(=S)n2CC)c(=O)n1-c1ccccc1	none
O=C(NCCC1=CCCCC1)c1cccc(S(=O)(=O)N2CCCCC2)c1	none (no result: Luc counter)
CN(C)C(=O)c1ccc(NC(=O)CC2SC(N3CCCC3)=NC2=O)cc1 (configuration not stated)	none (no result: Luc counter)
CCOC(=O)CSc1nnc(-c2cccs2)n1-c1ccccc1	none
COc1ccccc1NS(=O)(=O)c1ccc(C(=O)NCc2ccco2)cc1	none (no result: Luc counter)
COc1cc(C#Cc2c(C=O)n(C)c3ccccc23)cc(OC)c1	none (no result: Luc counter)
C/C(CC(=O)Nc1ccc(C)c(Cl)c1)=N\NC(=O)c1cccc(O)c1	none (no result: Luc counter)
CC(C)CC(=O)N1CCN(Cc2ccc3c(c2)OCO3)CC1	hERG WT inh -132.5
CCOc1cc(/C=C(\C#N)C(=O)Nc2cccc(C(=O)O)c2)cc(Br)c1OC(=O)c1ccc(OC)cc1	KCNH2 3.1 inh -112 (no result: Luc counter)
C[C@@H]1CN([C@H](C)CO)C(=O)c2cccc(NS(=O)(=O)c3ccccc3)c2O[C@H]1CN(C)C	none (no result: Luc counter)
C=CCCC(=O)NC1CCCc2c1cnn2-c1ccccc1F (configuration not stated)	none (no result: Luc counter)
CCOc1ccccc1N1CCN(C(=O)C2c3ccccc3Oc3ccccc32)CC1	none
CCn1nnnc1SCC(=O)Nc1ccc(F)cc1	none (no result: Luc counter)
O=C(COC(=O)c1ccc2ncsc2c1)NCc1ccccc1Cl	none (no result: Luc counter)
COc1cccc(Nc2ncnc3sc(C)cc23)c1	none (no result: Luc counter)

Screens from PubChem.
